Several values for one entry are separate records, joined by “and”; a condition that tells them apart may be missing. Identical values can stand only once. Inconclusive results are not listed. Where a structure was tested more than once in an assay, its records may differ in their call. Activity calls are given as the source filed them. Unless noted, calls follow the shape of the full dose curve.
Assays:
[1] = target: Gonadotropin-releasing hormone receptor (Homo sapiens) (UniProt P30968); assay: Human gonadotropin-releasing hormone receptor (GnRHR) small molecule agonists, calcium flux assay in GnRHR-HEK293 cells (AID 1920063); conditions: calcium flux fluorescence, agonist mode; series mostly up to 57.6 µM; also: nearly all actives have a fitted effect of over 35% in size
Chain of Gonadotropin-releasing hormone receptor (Homo sapiens) (P30968 whole entry, looked up): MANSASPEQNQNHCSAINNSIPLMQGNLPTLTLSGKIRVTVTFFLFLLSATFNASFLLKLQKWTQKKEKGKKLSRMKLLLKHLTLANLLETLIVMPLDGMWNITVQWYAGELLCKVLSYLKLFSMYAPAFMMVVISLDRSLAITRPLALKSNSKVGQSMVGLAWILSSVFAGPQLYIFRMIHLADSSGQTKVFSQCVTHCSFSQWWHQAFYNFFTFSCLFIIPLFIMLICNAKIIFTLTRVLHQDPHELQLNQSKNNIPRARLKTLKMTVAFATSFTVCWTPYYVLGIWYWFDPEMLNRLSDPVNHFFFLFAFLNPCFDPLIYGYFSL
In short: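 Intracellular calcium rise is the read-out: engineered human GnRHR HEK293 cells, dye-loaded, are exposed to DMSO-dissolved compounds and fluorescence at Ex/Em 480/540 is tracked for 3 min.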

[2] = target: KiSS-1 receptor (Homo sapiens) (UniProt Q969F8); assay: Human kisspeptin (KISS1R) small molecule agonists, calcium flux assay in KISS1R-HEK293 cells (AID 1920064; active = well fitted activation curve with a large enough effect in the repeat runs); conditions: KISS1R-HEK293, calcium flux fluorescence, agonist; series mostly up to 76.8 µM
Chain of KiSS-1 receptor (Homo sapiens) (Q969F8 whole entry, looked up): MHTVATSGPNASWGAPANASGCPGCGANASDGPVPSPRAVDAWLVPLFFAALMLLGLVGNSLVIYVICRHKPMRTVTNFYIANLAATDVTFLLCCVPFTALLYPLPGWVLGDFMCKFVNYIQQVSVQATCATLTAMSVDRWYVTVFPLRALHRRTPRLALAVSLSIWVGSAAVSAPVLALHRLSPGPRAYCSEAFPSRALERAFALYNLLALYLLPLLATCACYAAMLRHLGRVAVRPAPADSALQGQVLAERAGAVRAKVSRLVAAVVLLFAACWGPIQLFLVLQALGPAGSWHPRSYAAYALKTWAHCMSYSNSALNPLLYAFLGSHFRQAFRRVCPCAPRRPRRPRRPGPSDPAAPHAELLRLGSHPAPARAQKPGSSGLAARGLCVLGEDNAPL
In short: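 Concentration-response testing used 15 concentrations in triplicate on human KISS1R-expressing HEK293 cells. Calcium-dependent fluorescence (Ex/Em 480/540) was followed kinetically for 3 min after compound transfer.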

[3] = G protein-coupled receptor (GPCR) small molecule agonists, calcium flux assay: HEK293 wild type cell line counter screen (AID 1920065); conditions: HEK293 WT calcium flux, fluorescence, agonist mode; series mostly up to 57.6 µM
In short: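 Fluorescence intensity signals activation. After overnight (18 h) culture and a 1 h calcium dye load at 37 C, compounds are added by pin tool and the plate read at 480/540 nm for 3 min in 1 s steps.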

[4] = p53 small molecule agonists, cell-based qHTS assay with rat liver microsomes (AID 1963578); conditions: HCT-116 p53RE-bla, beta-lactamase ratio, 16 h; series mostly up to 66 µM
In short: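 Rat liver microsome activation: microsomes 0.5 mg/mL, NADPH 0.5 mg/mL final; p53RE-bla cells, 16 h 37 C; LiveBLAzer readout, 2 h RT dark.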

[5] = p53 small molecule agonists, cell-based qHTS assay with human liver microsomes: qHTS cell viability counter screen (AID 1963579); conditions: p53RE-bla HCT-116 viability, ATP luminescence, 16 h, HLM; series mostly up to 66 µM; also: nearly all actives have a fitted effect of over 45% in size
In short: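 Luminescent CellTiter-Glo read-out, 30 min at room temperature, gauged cytotoxicity in p53RE-bla cells exposed 16 h at 37 C to DMSO-dissolved compounds with metabolic activation by human liver microsomes and NADPH, each 0.5 mg/mL final.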

[6] = p53 small molecule agonists, cell-based qHTS assay with rat liver microsomes: qHTS cell viability counter screen (AID 1963580); conditions: p53RE-bla HCT-116 + rat microsomes, ATP viability, 16 h; series mostly up to 66 µM; also: nearly all actives have a fitted effect of over 45% in size
In short: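 Luminescent ATP readout (CellTiter-Glo, 30 min at room temperature) reports viability of p53RE-bla HCT-116 cells after 16 h at 37 C with test compounds under metabolic activation by rat liver microsomes and NADPH at 0.5 mg/mL final each.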

[7] = p53 small molecule agonists, cell-based qHTS assay: qHTS cell viability counter screen (AID 1963581); conditions: p53RE-bla HCT-116 viability, ATP luminescence, 16 h; series mostly up to 66 µM; also: nearly all actives have a fitted effect of over 45% in size
In short: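 Luminescence from CellTiter-Glo, reflecting ATP content, serves as the cytotoxicity measure; it is taken after the 2 h reporter substrate step in HCT-116 p53RE-bla cells dosed for 16 h at 37 C.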

[8] = p53 small molecule agonists, cell-based qHTS assay (AID 1963582; active = well fitted activation curve with a large enough effect in the signal ratio in the repeat runs, not every such curve was filed as active; the % refers to the signal ratio); conditions: HCT-116 p53RE-bla reporter, beta-lactamase FRET ratio, 16 h; series mostly up to 66 µM
In short: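 After plating, p53RE-bla cells sat 5 h in the incubator; compounds or DMSO vehicle were pinned in; a 16 h incubation at 37 C followed; FRET substrate was added and, 2 h later at RT, fluorescence was measured.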

[9] = target: 5-hydroxytryptamine receptor 2A (Homo sapiens) (UniProt P28223); assay: 5-hydroxytryptamine receptor 2A (HTR2A) small molecule antagonists, cell-based qHTS assay (AID 1963586); conditions: HTR2A-CHO cells, DOI-induced calcium flux, fluorescence; series mostly up to 61.5 µM; also: nearly all actives have a fitted effect of over 45% in size
Chain of 5-hydroxytryptamine receptor 2A (Homo sapiens) (P28223 whole entry, looked up): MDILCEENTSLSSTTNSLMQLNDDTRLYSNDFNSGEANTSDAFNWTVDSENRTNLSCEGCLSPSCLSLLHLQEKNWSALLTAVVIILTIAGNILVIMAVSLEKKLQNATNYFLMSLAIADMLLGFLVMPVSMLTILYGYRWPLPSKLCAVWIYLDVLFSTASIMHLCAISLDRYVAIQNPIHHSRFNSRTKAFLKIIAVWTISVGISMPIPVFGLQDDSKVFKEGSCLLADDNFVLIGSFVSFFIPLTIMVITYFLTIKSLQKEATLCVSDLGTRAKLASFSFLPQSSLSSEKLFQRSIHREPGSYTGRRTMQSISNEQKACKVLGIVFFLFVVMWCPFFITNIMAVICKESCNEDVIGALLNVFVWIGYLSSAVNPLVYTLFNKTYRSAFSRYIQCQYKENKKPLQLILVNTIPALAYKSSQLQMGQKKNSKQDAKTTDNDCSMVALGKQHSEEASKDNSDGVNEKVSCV
In short: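 CHO cells stably expressing human HTR2A were plated for 18 h at 37 C, then loaded with calcium dye for 1 h. Compounds were preincubated 5 min at room temperature before DOI (4 nM solution) was added. Kinetic fluorescence was read for 3 min.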

[10] = target: 5-hydroxytryptamine receptor 2A (Homo sapiens) (UniProt P28223); assay: 5-hydroxytryptamine receptor 2A (HTR2A) small molecule agonists, cell-based qHTS assay (AID 1963587); conditions: HTR2A-CHO cells, calcium flux fluorescence, agonist mode; series mostly up to 76.8 µM; also: nearly all actives have a fitted effect of over 30% in size; also: potency is read from the fitted curve at half-maximal effect
In short: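 HTR2A-CHO cells, plated 18 h at 37 C/5% CO2, dye-loaded 1 h at 37 C; compounds in DMSO added by pin tool (agonist mode). Intracellular calcium flux read as kinetic fluorescence on FDSS over 2 min at 1 s intervals.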

[11] = target: Muscarinic acetylcholine receptor M1 (Homo sapiens) (UniProt P11229); assay: Cholinergic receptor muscarinic 1 (CHRM1) small molecule antagonists, cell-based qHTS assay (AID 1963588); conditions: CHRM1-CHO antagonist mode, calcium flux fluorescence; series mostly up to 61.5 µM; also: nearly all actives have a fitted effect of over 40% in size
Chain of Muscarinic acetylcholine receptor M1 (Homo sapiens) (P11229 whole entry, looked up): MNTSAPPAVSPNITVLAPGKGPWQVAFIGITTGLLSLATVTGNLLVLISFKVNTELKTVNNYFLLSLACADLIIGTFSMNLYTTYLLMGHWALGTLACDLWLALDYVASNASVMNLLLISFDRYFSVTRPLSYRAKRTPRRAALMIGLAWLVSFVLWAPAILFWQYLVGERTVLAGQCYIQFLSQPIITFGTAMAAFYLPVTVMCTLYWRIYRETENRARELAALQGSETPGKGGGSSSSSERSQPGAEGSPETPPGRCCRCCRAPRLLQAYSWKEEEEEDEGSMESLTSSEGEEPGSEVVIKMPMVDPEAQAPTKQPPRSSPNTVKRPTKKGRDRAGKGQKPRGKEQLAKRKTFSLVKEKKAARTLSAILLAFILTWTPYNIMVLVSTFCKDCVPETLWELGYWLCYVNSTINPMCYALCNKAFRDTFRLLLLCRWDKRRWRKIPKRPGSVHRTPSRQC
In short: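 Compounds were tested at 15 concentrations in three independent runs. Dye-loaded CHRM1-CHO cells were exposed 5 min at room temperature before stimulation by acetylcholine added at 50nM. Intracellular calcium was read kinetically on FDSS for 3 min.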

[12] = target: Muscarinic acetylcholine receptor M1 (Homo sapiens) (UniProt P11229); assay: Cholinergic receptor muscarinic 1 (CHRM1) small molecule agonists, cell-based qHTS assay (AID 1963589); conditions: CHRM1-CHO cells, agonist mode, calcium flux fluorescence; series mostly up to 76.8 µM; also: nearly all actives have a fitted effect of over 35% in size
In short: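 Fluorescent calcium dye reports M1 activation in stably transfected CHO cells. Compounds, 15 concentrations, added after 1 h dye loading at 37 C; kinetic reading at 1 sec intervals.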

[13] = cAMP Responsive Elements (CRE) small molecule antagonists, cell-based qHTS assay (AID 1963591; active = well fitted inhibition curve with a large enough effect in the signal ratio in the repeat runs, not every such curve was filed as active; the % refers to the signal ratio); conditions: CRE-bla HEK293T, beta-lactamase FRET ratio; series mostly up to 92.4 µM
In short: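 Stimulation used NKH477 at a final 0.25 uM for 3 h in compound-treated CRE-bla HEK293T cells, seeded 18 h beforehand. Reporter activity was measured with LiveBLAzer B/G FRET substrate after 2 h at room temperature.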

[14] = target: Beta-2 adrenergic receptor (Homo sapiens) (UniProt P07550); assay: Adrenergic beta2 receptor (ADRB2) small molecule antagonists, cell-based qHTS assay (AID 1963592); conditions: CHO-ADRB2 cells, isoproterenol-stimulated cAMP HTRF ratio, 0.5 h; series mostly up to 92.4 µM; also: nearly all actives have a fitted effect of over 50% in size; also: potency is read from the fitted curve at half-maximal effect
Chain of Beta-2 adrenergic receptor (Homo sapiens) (P07550 whole entry, looked up): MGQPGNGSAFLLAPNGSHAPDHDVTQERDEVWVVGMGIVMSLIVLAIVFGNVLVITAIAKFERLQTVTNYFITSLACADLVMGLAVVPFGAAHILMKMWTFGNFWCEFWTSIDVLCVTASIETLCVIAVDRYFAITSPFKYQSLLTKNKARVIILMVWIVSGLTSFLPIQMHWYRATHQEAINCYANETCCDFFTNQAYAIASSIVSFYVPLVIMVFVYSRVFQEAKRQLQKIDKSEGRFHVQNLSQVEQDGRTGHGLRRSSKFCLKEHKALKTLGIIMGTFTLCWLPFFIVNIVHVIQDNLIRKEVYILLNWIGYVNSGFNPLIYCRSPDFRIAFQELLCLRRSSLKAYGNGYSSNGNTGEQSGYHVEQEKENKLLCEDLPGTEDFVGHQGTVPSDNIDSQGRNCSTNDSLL
In short: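 Assay format: CHO-ADRB2 cells, 18-20hr seeding at 37C/5% CO2, then compound plus 1nM isoproterenol agonist mix for 0.5hr RT. Homogeneous time-resolved fluorescence cAMP detection after 1hr, expressed as 665/615 nm ratio.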

[15] = target: Beta-2 adrenergic receptor (Homo sapiens) (UniProt P07550); assay: Adrenergic beta2 receptor (ADRB2) small molecule agonists, cell-based qHTS assay (AID 1963593); conditions: CHO-ADRB2 cells, cAMP HTRF, 30 min; series mostly up to 92.4 µM;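 also: CHO cells stably overexpressing human ADRB2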
In short: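 CHO cells stably over-expressing ADRB2 were plated overnight at 37C, then dosed with compounds plus a stimulation mix containing 100uM IBMX and 25uM Ro-20-1724 for 0.5hr at room temperature. cAMP was measured by HTRF competition, 1hr.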

[16] = target: D(2) dopamine receptor (Homo sapiens) (UniProt P14416); assay: Dopamine D2 receptor (DRD2) small molecule antagonists, cell-based qHTS assay (AID 1963595; active = well fitted inhibition curve with a large enough effect in the signal ratio in the repeat runs, with a control signal flat; the % refers to the signal ratio); conditions: HEK293-DRD2 cAMP HTRF antagonist mode; series mostly up to 92.4 µM
Chain of D(2) dopamine receptor (Homo sapiens) (P14416 whole entry, looked up): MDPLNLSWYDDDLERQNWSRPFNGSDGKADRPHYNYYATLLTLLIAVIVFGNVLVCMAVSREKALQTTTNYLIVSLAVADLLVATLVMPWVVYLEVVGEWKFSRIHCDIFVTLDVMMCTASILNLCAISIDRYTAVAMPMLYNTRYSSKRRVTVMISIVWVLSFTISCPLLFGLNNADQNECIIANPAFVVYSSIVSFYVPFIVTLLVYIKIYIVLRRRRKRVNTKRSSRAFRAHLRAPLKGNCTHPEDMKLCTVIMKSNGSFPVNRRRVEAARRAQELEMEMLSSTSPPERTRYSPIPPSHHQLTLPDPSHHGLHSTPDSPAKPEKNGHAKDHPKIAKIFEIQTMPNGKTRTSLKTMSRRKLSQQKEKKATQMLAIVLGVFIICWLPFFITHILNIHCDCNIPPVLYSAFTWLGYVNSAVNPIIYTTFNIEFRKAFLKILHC
In short: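 DRD2-HEK293; 0.1 mM Ro20-1724; cpd 10 min RT; NKH477 200 nM + quinpirole 12 nM, 30 min RT; HTRF cAMP (cAMP-d2/anti-cAMP cryptate), 665/620 nm ratio after 1 h.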

[17] = p53 small molecule agonists, cell-based qHTS assay with human liver microsomes (AID 1963577); conditions: HCT-116 p53RE-bla with human liver microsomes, ratio, 16 h; series mostly up to 66 µM;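 also: p53 response element beta-lactamase reporter cells with liver microsomes plus NADPH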
In short: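 p53RE-bla cells; 5 h settle, 37 C/5% CO2; cpd + HLM 0.5 mg/mL + NADPH 0.5 mg/mL (final); 16 h 37 C; LiveBLAzer 2 h RT dark; fluorescence readout.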

[18] = cAMP Responsive Elements (CRE) small molecule agonists, cell-based qHTS assay (AID 1963590); conditions: CRE-bla HEK293T, beta-lactamase FRET ratio, 3 h; series mostly up to 92.4 µM
In short: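 Compound exposure lasted 3 h at 37 C/5% CO2 in CRE-bla HEK 293T cells grown in assay medium with 10% dialyzed FBS and 25 mM HEPES. Reporter signal came from LiveBLAzer B/G FRET substrate, 2 h, room temperature.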

[19] = target: D(2) dopamine receptor (Homo sapiens) (UniProt P14416); assay: Dopamine D2 receptor (DRD2) small molecule agonists, cell-based qHTS assay (AID 1963594); conditions: HEK293-DRD2 cAMP HTRF, agonist mode, 30 min; series mostly up to 92.4 µM; also: nearly all actives have a fitted effect of over 35% in size
In short: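 HEK293 cells stably expressing DRD2 were cultured 24 h at 37 C, then given Ro20-1724 (0.1 mM final) and compounds for 10 min at room temperature. NKH477 (200nM) was then added for 30 min. cAMP was read by HTRF.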

Measured: Potency

O=C(O)COc1ccc(Cl)cc1Cl
not listed: [17] | [18] | [19]
inactive: all other assays above

CN(C)N
not listed: [5] | [8] | [15]
inactive: all other assays above

CC(C)c1ccc(OP(=O)(Oc2ccc(C(C)C)cc2)Oc2ccc(C(C)C)cc2)cc1
not listed: [4] | [7] | [8] | [15] | [17] | [18]
inactive: all other assays above

CCC(C)(CC)c1cc(NC(=O)c2c(OC)cccc2OC)on1
not listed: [4] | [8] | [15] | [17] | [18]
inactive: all other assays above

CC1(C)C(=O)NC(=O)NC1=O
not listed: [10] | [16] | [18]
inactive: all other assays above

O=c1ccc(=O)[nH][nH]1
not listed: [9] | [12] | [13]
inactive: all other assays above

CN(C)C(=S)SSC(=S)N(C)C
inactive and 27.5 µM (active): [10]
not listed: [6] | [13] | [15] | [18]
inactive: all other assays above

C[C@]12CC[C@H]3[C@@H](CC=C4C[C@@H](O)CC[C@@]43C)[C@@H]1CC[C@@H]2O
not listed: [1] | [5] | [9] | [10] | [11] | [12] | [15]
inactive: all other assays above

CCOC(=O)CP(=O)(OCC)OCC
not listed: [14] | [15]
inactive: all other assays above

O=[N+]([O-])c1cccc(O)c1
not listed: [6] | [15]
inactive: all other assays above

CNC(=O)Oc1ccccc1OC(C)C
not listed: [4] | [11] | [13]
inactive: all other assays above

CCCn1cc[n+](C)c1
not listed: [4] | [8] | [17]
inactive: all other assays above

C=CCO
inactive and 61.1 µM (active): [14]
not listed: [1] | [9] | [10] | [11] | [12]
inactive: all other assays above
